Data taken from PubChem BioAssay (NCI).
“And” between values parts separate entries of the source, which are not always exact repeats. Identical values can stand only once. Compounds without any hit were thinned out: in the full panel of roughly 83,000, 20% have a hit.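 Activity criterion: percent growth below 10, measured after cells in 96-well plates were exposed to a single compound concentration for 48 hours.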 The source made the active and inactive calls.

Tests used:
Assay in all cases: NCI-60 one-dose screen, 48 h (100 = growth as untreated, 0 = no growth, -100 = all killed)
Settings in all cases: 10 µM unless noted
HCT-15 colon = tested on: HCT-15 colon
HT29 colon = tested on: HT29 colon
SNB-75 CNS = tested on: SNB-75 CNS
SNB-19 CNS = tested on: SNB-19 CNS
U251 CNS = tested on: U251 CNS
PC-3 prostate = tested on: PC-3 prostate
SK-MEL-5 melanoma = tested on: SK-MEL-5 melanoma
UACC-62 melanoma = tested on: UACC-62 melanoma
LOX IMVI melanoma = tested on: LOX IMVI melanoma
SK-MEL-28 melanoma = tested on: SK-MEL-28 melanoma
SK-MEL-2 melanoma = tested on: SK-MEL-2 melanoma
EKVX NSCLC = tested on: EKVX NSCLC
SN12C renal = tested on: SN12C renal
UO-31 renal = tested on: UO-31 renal
TK-10 renal = tested on: TK-10 renal
ACHN renal = tested on: ACHN renal
CAKI-1 renal = tested on: CAKI-1 renal
A498 renal = tested on: A498 renal
CCRF-CEM leukemia = tested on: CCRF-CEM leukemia
MOLT-4 leukemia = tested on: MOLT-4 leukemia

Compound	growth (HCT-15 colon)	growth (HT29 colon)	growth (SNB-75 CNS)	growth (SNB-19 CNS)	growth (U251 CNS)	growth (PC-3 prostate)	growth (SK-MEL-5 melanoma)	growth (UACC-62 melanoma)	growth (LOX IMVI melanoma)	growth (SK-MEL-28 melanoma)	growth (SK-MEL-2 melanoma)	growth (EKVX NSCLC)	growth (SN12C renal)	growth (UO-31 renal)	growth (TK-10 renal)	growth (ACHN renal)	growth (CAKI-1 renal)	growth (A498 renal)	growth (CCRF-CEM leukemia)	growth (MOLT-4 leukemia)
OCCN1CCN(CCO)CC1	102% (inactive) and 101% (inactive) and 107% (inactive)	108% (inactive) and 101% (inactive) and 110% (inactive)	111% (inactive) and 83.4% (inactive) and 96.1% (inactive)	99.2% (inactive) and 113% (inactive)	95.7% (inactive) and 98% (inactive) and 105% (inactive)	91.7% (inactive) and 99.9% (inactive) and 96.2% (inactive)	102% (inactive) and 92% (inactive) and 115% (inactive)	99.5% (inactive) and 92.6% (inactive) and 109% (inactive)	92.9% (inactive) and 93.2% (inactive) and 111% (inactive)	33.7% (inactive) and 104% (inactive) and 106% (inactive)	104% (inactive) and 97.3% (inactive) and 115% (inactive)	107% (inactive) and 85.1% (inactive) and 114% (inactive)	98.1% (inactive) and 89.2% (inactive) and 112% (inactive)	81.9% (inactive) and 89.7% (inactive) and 86.7% (inactive)	93.6% (inactive) and 107% (inactive) and 108% (inactive)	99.1% (inactive) and 98% (inactive) and 104% (inactive)	104% (inactive) and 81.4% (inactive) and 120% (inactive)	110% (inactive) and 95.5% (inactive) and 101% (inactive)	99.5% (inactive) and 88.4% (inactive) and 98% (inactive)	92.9% (inactive) and 96.2% (inactive) and 97.8% (inactive)
O=C(N/N=C/c1ccccc1)N/N=C/c1ccccc1	104% (inactive) and 103% (inactive)	109% (inactive) and 105% (inactive)	103% (inactive) and 88% (inactive)	105% (inactive) and 106% (inactive)	114% (inactive) and 97.8% (inactive)	97.7% (inactive)	106% (inactive) and 94.5% (inactive)	101% (inactive)	117% (inactive) and 103% (inactive)	121% (inactive) and 113% (inactive)	123% (inactive) and 119% (inactive)	104% (inactive) and 101% (inactive)	103% (inactive) and 114% (inactive)	92.4% (inactive) and 102% (inactive)	119% (inactive) and 110% (inactive)	109% (inactive) and 111% (inactive)	92.2% (inactive) and 114% (inactive)	61.3% (inactive)	98.6% (inactive) and 102% (inactive)	–
COc1ccc(CCN(C)CCCC(C#N)(c2ccc(OC)c(OC)c2)C(C)C)cc1OC (stereo not drawn)	94% (inactive) and 86.4% (inactive) and 101% (inactive)	79.2% (inactive) and 74.7% (inactive) and 93.8% (inactive)	65% (inactive) and -24.5% (active) and 86.8% (inactive)	107% (inactive) and 101% (inactive) and 105% (inactive)	90.4% (inactive) and 95.2% (inactive) and 99.9% (inactive)	76.3% (inactive) and 68.4% (inactive) and 95.5% (inactive)	94% (inactive) and 99.8% (inactive) and 101% (inactive)	106% (inactive) and 97% (inactive) and 101% (inactive)	92.3% (inactive) and 95.4% (inactive) and 92.7% (inactive)	106% (inactive) and 99.7% (inactive)	93.5% (inactive) and 109% (inactive)	92.1% (inactive) and 90.3% (inactive) and 98.6% (inactive)	92.7% (inactive) and 107% (inactive) and 109% (inactive)	63.4% (inactive) and 86.6% (inactive) and 81.2% (inactive)	97.1% (inactive) and 127% (inactive) and 95.8% (inactive)	93.2% (inactive) and 95.8% (inactive)	73% (inactive) and 79.3% (inactive) and 94.5% (inactive)	56.5% (inactive) and 96.5% (inactive) and 75.5% (inactive)	95% (inactive) and 86.2% (inactive) and 97.9% (inactive)	–
COc1cc(/C=N/Nc2nc3c([nH]2)c(=O)n(C)c(=O)n3C)ccc1O	105% (inactive)	97.7% (inactive) and 110% (inactive)	86.9% (inactive) and 88% (inactive)	112% (inactive) and 108% (inactive)	99.1% (inactive) and 104% (inactive)	99% (inactive) and 98% (inactive)	97.9% (inactive) and 104% (inactive)	91.9% (inactive) and 97.9% (inactive)	98.2% (inactive) and 116% (inactive)	108% (inactive) and 107% (inactive)	98.2% (inactive) and 108% (inactive)	103% (inactive) and 119% (inactive)	97.4% (inactive) and 98.2% (inactive)	86.7% (inactive) and 86.2% (inactive)	95.7% (inactive) and 93.1% (inactive)	109% (inactive)	99.3% (inactive) and 118% (inactive)	82.3% (inactive) and 77.6% (inactive)	89.2% (inactive) and 104% (inactive)	87.9% (inactive) and 97.5% (inactive)
